PME-1 primary: PME-1 (human) inhibition. hit rate 0.53% among 320,000. recombinant PME-1, FP-Rh probe fluorescence polarization. Q9Y570. inhibition, % at 5.9 µM;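 active = inhibition above the campaign mean of all compounds plus 3 SD, cut at about 26% in these data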;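 note: competitive labeling of PME-1 active site by serine hydrolase directed probe; inhibitors block probe labeling so polarization falls and inhibition rises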
TCR-CD3 inh: blocks the human TCR-CD3 interaction. TAMRA-labeled TCR probe fluorescence, biochemical. inhibition, % at 9.4 µM. hit rate 0.37% among 360,000; in the data active = inhibition above about 19%;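 note: recombinant mutant TCR 2C K166C tagged with TAMRA read by polarization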
SIAE primary: blocks human sialic acid acetylesterase; inhibition, % at 9.66 µM; SIAE FP-Rh probe binding, fluorescence polarization; AID 1053197; hit rate 0.69% among 370,000; Q9HAT2;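 active = inhibition above a cutoff: mean of compounds within the control limits plus 3 SD of those, cut at about 17% in these data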
PRMT1 inh: inhibitors of human PRMT1. AID 652257. recombinant PRMT1, activity-based probe fluorescence polarization. inhibition, % at 2.79 µM. hit rate 1.3% among 370,000;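 active = inhibition above about 21% made by adding two undisclosed values, limit read from the data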
Target sequence (Q99873 whole entry, looked up): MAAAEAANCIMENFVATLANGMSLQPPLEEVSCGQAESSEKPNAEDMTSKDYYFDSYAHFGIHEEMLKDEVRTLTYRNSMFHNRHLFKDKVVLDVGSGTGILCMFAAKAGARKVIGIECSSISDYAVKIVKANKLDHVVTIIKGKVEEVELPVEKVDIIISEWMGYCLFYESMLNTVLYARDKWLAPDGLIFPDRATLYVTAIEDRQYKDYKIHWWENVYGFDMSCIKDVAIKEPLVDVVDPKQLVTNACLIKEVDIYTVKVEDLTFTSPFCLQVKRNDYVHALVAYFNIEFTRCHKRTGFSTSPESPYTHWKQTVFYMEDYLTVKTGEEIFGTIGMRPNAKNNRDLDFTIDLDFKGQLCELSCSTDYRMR
PAD4 FP inh: blocks human protein arginine deiminase 4 | Q9UM07 | recombinant PAD4, RCA probe fluorescence polarization | inhibition, % at 6.36 µM | hit rate 0.41% among 330,000;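 active = percent inhibition above a cutoff equal to the mean of all tested compounds plus 3 SD, cut at about 15% in these data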
Fam108B counter: blocks mouse Fam108B hydrolase in RBBP9 counter-screen; recombinant Fam108B, FP-Rh probe fluorescence polarization; hit rate 0.33% among 300,000; inhibition, % at 9.51 µM;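 active = inhibition above the screen mean inhibition plus 3 SD, computed separately per campaign, cut at about 18% in these data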;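 note: inhibitors lower polarization as less probe binds the enzyme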
PRMT1 confirm: PRMT1 (human) inhibition, FP confirmation. shares compounds with PRMT1 inh. recombinant His-PRMT1, activity-based probe fluorescence polarization. inhibition, % at 2.79 µM. hit rate 42% among 3,300. AID 687036;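 active = mean inhibition across replicates above the hit cutoff derived for the earlier primary screen, cut at about 22% in these data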
SIAE inh conf: confirmation of human SIAE inhibitors; hit rate 13% among 2,300; shares compounds with SIAE primary; SIAE FP-Rh activity-based probe, fluorescence polarization; inhibition, % at 9.66 µM;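 active = mean inhibition of the replicates above the hit cutoff set in the primary screen, cut at about 17% in these data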;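 note: inhibitors lower polarization as more probe stays unbound to SIAE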
Hits are given with their value; – = inactive; · = no result shown. An excerpt weighted towards active compounds, which were near 2.6% of everything screened.

SMILES	PME-1 primary	TCR-CD3 inh	SIAE primary	PRMT1 inh	PAD4 FP inh	Fam108B counter	SIAE inh conf	others
CCCOc1cc(N(CC)CC)ccc1/C=C(/C#N)c1nc2ccc(C)cc2[nH]1	–	–	–	–	–	–	·
O=C(COC(=O)c1cc(Br)ccc1O)Nc1cc(S(=O)(=O)N2CCCC2)ccc1Cl	·	–	–	45	·	·	·	PRMT1 confirm=22
Nc1ncnc2c1ncn2[C@@H]1O[C@H](C(=O)N[C@@H](CO)c2ccccc2)[C@@H](O)[C@H]1O	·	–	17	–	·	·	19
CN=c1scc(C)n1/N=C/c1cc(Br)c(O)c(OC)c1	–	–	–	–	–	–	·
CN1CCCN(C(=O)C2CCN(c3ncnc4c3sc3cccc(F)c34)CC2)CC1	·	·	–	–	·	·	·
O=S(=O)(Nc1nccs1)c1ccc(Cl)cc1	–	–	19	–	–	–	–
Nn1c(SCC(=O)NC2CCCCC2)nnc1-c1cc(-c2ccccc2)n[nH]1	·	·	–	–	·	·	·
COc1ccc(C2CCC3(CCC(=O)N3CCOC(=O)NCc3ccc(Cl)cc3)CC2)cc1 (centres undefined)	·	·	–	–	·	·	·
O=C(c1ccc2nc(-c3ccco3)c(-c3ccco3)nc2c1)N1CCN(c2ccccc2)CC1	–	–	32	54	–	–	–	PRMT1 confirm=–
CCCCNC(=O)C[C@H]1C[C@@]2(C(=O)OCC)CCCC3=C2N(CCC3)C1=O	·	·	–	–	·	·	·
COC(=O)[C@H](C(C)C)N(CCc1cn(Cc2ccc(C)cc2)nn1)S(=O)(=O)c1ccccc1Br	·	·	–	–	·	·	·
CCC(=O)N[C@H]1C[C@@H]2O[C@@H](CO)CC[C@@H]2O[C@@H]1CCc1ccc(-c2cccc(OC)c2)cc1	·	·	–	–	·	·	·
C[C@H]1[C@@H](OC(=O)Nc2ccc(Cl)cc2)CC[C@@]23CCCN2C(=O)CCC[C@@H]13	·	·	–	–	·	·	·
O=C(CSc1oc(-c2ccco2)nc1S(=O)(=O)c1ccccc1)NCC1CCCO1 (centres undefined)	–	–	–	–	–	–	·
O=C(NCC(=O)N1CCCCCCC1)c1ccc(Cl)cc1	–	–	–	–	–	·	·
CCOC(=O)C1Nc2ccc(Br)cc2C2C=CCC12 (centres undefined)	–	–	20	30	–	–	–	PRMT1 confirm=26
Cc1ccc(S(=O)(=O)n2nc(OC(=O)C3CCCCC3)cc2N)cc1	–	–	36	–	–	–	38
COc1ccc(N=Nc2nc3ccc(Br)cc3n2C)cc1	41	–	18	133	–	–	–	PRMT1 confirm=–
COC(=O)C1CN(Cc2ccccc2)CCS(=O)(=O)N1Cc1ccc(C(F)(F)F)cc1 (centres undefined)	·	·	–	–	·	·	·
CC1Cc2nc(SCC(=O)NCC3CCCO3)n(C)c(=O)c2S1 (centres undefined)	–	–	20	–	–	–	–
CC(C)C(OC(=O)CN1C(=O)COc2ccccc21)C(=O)NC1CCCCC1 (centres undefined)	–	–	18	–	–	–	–
O=C(CSc1ccccc1)Nc1ccc(N2CCOCC2)c(F)c1	–	–	17.7	–	–	–	–
c1cc(CNc2ccc3c(c2)OCO3)ccn1	–	–	19	37	–	–	–	PRMT1 confirm=–
O=C(c1cc2ccccc2oc1=O)N(c1ccccc1)C1C=CS(=O)(=O)C1 (centres undefined)	–	–	–	–	–	–	·
CCCCSc1nc2c([nH]1)c(=S)n(C)c(=O)n2C	·	–	–	–	·	·	·
SMILES	PME-1 primary	TCR-CD3 inh	SIAE primary	PRMT1 inh	PAD4 FP inh	Fam108B counter	SIAE inh conf	others
Cn1ncc2c(=S)nc(Cl)[nH]c21	·	–	–	31.4	·	·	·	PRMT1 confirm=–
Cc1ccc(-n2c(SC/C=C/c3ccccc3)nnc2-c2cccs2)cc1	·	·	–	–	·	·	·
Cc1cc(C(=O)Nc2ccc(F)cc2)n(-c2ccccc2)n1	·	·	–	–	·	·	·
O=C(CN1C(=O)NC2(CCCCC2)C1=O)N1CCN(S(=O)(=O)c2cccc([N+](=O)[O-])c2)CC1	–	–	18	–	–	·	–
COc1ccccc1CNC(=O)C[C@H]1CC[C@H]2[C@H](COc3ccc(NS(=O)(=O)c4ccc(C)cc4)cc3C(=O)N2C)O1	·	·	–	–	·	·	·
O=C(CCc1ccccc1-c1ccccc1CCNC(=O)c1ccc(F)c(F)c1)NCc1ccccc1	·	·	–	–	·	·	·
COc1cc(SSc2cc(OC)cc([N+](=O)[O-])c2N)c(N)c([N+](=O)[O-])c1	–	–	25	76	–	–	–	PRMT1 confirm=90
